Test results published in PubChem BioAssay (NCI).
About 79,000 compounds went through this panel and 15% of them were active in at least one assay; those are over-represented in the sample as a whole. Values without a mark were called inactive. Activity calls are given as the source filed them. No stated cut-off is given here; in the data, active means growth inhibition above about 70%; inactive means the rest.

experiment: NCI Yeast Anticancer Drug Screen. Data for the bub3 strain (AID 167); settings: S. cerevisiae bub3 mutant strain, at 11.0 µM, active compounds read high
Procedure, shortened: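 Whole-cell yeast assay. The mutant strain was incubated with compounds, and growth inhibition was determined by comparison with vehicle-treated cells.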

SMILES | growth inhibition
O=CC=C(c1ccccc1)c1ccccc1 | -32%
FC(F)(F)c1nc2nc(Cl)c(Cl)nc2n1CCCN1CCOCC1 | 22%
BrCC[P+](c1ccccc1)(c1ccccc1)c1ccccc1 | 32%
N#CSc1ccc(S(N)(=O)=O)cc1 | -17%
O=[N+]([O-])c1ccc2nc3ccccc3cc2c1 | 14%
O=C(NC(Nc1ccc(F)c(Cl)c1)(C(F)(F)F)C(F)(F)F)C(C(F)(F)F)C(F)(F)F | 80% (active)
O=C(/C=C\c1ccc(Cl)cc1Cl)c1cccs1 | 38%
O=C(NCCCCNCCCNC(=O)c1cc(-c2ccccc2)nc2ccccc12)c1cc(-c2ccccc2)nc2ccccc12 | -2%
NC(=NCc1ccccc1)N/N=C\c1ccnc2ccccc12 | 1%
CCCCN(CCCC)CCSc1ccc(Cl)cc1 | -7%
COc1cc(C2C3=C(COC3=O)Oc3cc4c(cc32)OCO4)ccc1O (stereo not drawn) | 12%
C#CCCCc1ccccc1 | -25%
CCc1ccc(NS(=O)(=O)c2ccccc2)c([N+](=O)[O-])c1 | 7%
COc1ccc(C2c3cc4c(cc3OC(C)(O)C2C)OCO4)c(OC)c1 (stereo not drawn) | 1%
COC(=O)c1ccc(CCC2=CC(=O)C(Br)=CC2=O)cc1 | -9%
NNC(=O)CCc1ccc2ccc3ccccc3c2c1 | -33%
Cn1c2ccccc2c(=O)c2cc(NC(=O)CCCCC(=O)Nc3ccc4c(c3)c(=O)c3ccccc3n4C)ccc21 | -5%
CC(CC(C)(C)[N+](C)(C)C)[N+](C)(C)C (stereo not drawn) | 0%
CC1CCN(CCC(=O)c2ccc(Cl)cc2)CC1 | 11%
CCCCCCCCCCCCCCC(C(=O)[O-])[n+]1ccccc1 (stereo not drawn) | 0%

SMILES | growth inhibition
CNC1C(OC2C(OC3C(O)C(O)C(N=C(N)N)C(O)C3N=C(N)N)OC(C)C2(O)CO)OC(CO)C(O)C1O (stereo not drawn) | 12%
O=C(O)c1ccccc1-c1ccccc1C(=O)Nc1ccc2c(c1)Cc1ccccc1-2 | 27%
O=[N+]([O-])c1cccc2nc3ccccc3c(NCCCN3CCOCC3)c12 | 53%
C=CC(C)(O)CCC1C(=C)C(O)CC2C(C)(C)CCCC12C (stereo not drawn) | 1%
CN1c2ccc(Cl)cc2C(=O)NC1c1ccc([N+](=O)[O-])s1 (stereo not drawn) | 11%
[O-][n+]1c2ccc(O)cc2nc2ccc(Br)cc21 | 41%
O=C1c2ccccc2-c2nc3ccccc3nc21 | -11%
CCCCN1C(=O)N(c2ccc(OCC)cc2)C2N(CCCC)C1C(C)(C)C2(C)C (stereo not drawn) | -12%
CO[C@H]1C[C@](C)(O)Cc2cc3c(c(O)c21)C(=O)c1c(O)cc2c(c1C3=O)O[C@@H]1O[C@@]2(C)[C@H](O)[C@@H](N(C)C)[C@@H]1O | -30%
COc1cc2c(cc1[N+](=O)[O-])C(=O)C(Br)(Br)CCC2 | 98% (active)
O=C1OC(CCl)CN1/N=C/c1ccc([N+](=O)[O-])o1 (stereo not drawn) | -5%
CN(C)CCOc1ccc2c(c1)C/C(=C/c1ncc([N+](=O)[O-])n1C)C2=O | 10%
CCCCCCCCCCCCCCCCCCN(C)CC(COP(=O)([O-])OCC[N+](C)(C)C)OC (stereo not drawn) | 98% (active)
CC(C)c1ccccc1NC(=O)/C(Cl)=C(\Cl)C(=O)O | 5%
O=[N+]([O-])C(=C(Sc1ccccc1)Sc1ccccc1)C(Cl)=C(Cl)Cl | 33%
C(=C\c1ccccc1)/COc1ccccc1C(N1CCOCC1)n1nc2ccccc2n1 (stereo not drawn) | -4%
O=C1C(Nc2ccccc2)=C(Oc2ccccc2)C(=O)c2ccccc21 | 23%
CCN(CC)CCN1C(=O)c2cccc3cc(OC)cc(c23)C1=O | -7%
CN(C)Cc1cc(N=Nc2ccc(Cl)cc2)cc(CN(C)C)c1O | 2%

same assay, conditions: S. cerevisiae bub3 mutant strain, at 33.0 µM, active compounds read high

SMILES | growth inhibition
O=CC=C(c1ccccc1)c1ccccc1 | -10%
FC(F)(F)c1nc2nc(Cl)c(Cl)nc2n1CCCN1CCOCC1 | 52%
BrCC[P+](c1ccccc1)(c1ccccc1)c1ccccc1 | 93% (active)
N#CSc1ccc(S(N)(=O)=O)cc1 | 37%
O=[N+]([O-])c1ccc2nc3ccccc3cc2c1 | 39%
O=C(NC(Nc1ccc(F)c(Cl)c1)(C(F)(F)F)C(F)(F)F)C(C(F)(F)F)C(F)(F)F | 95% (active)
O=C(/C=C\c1ccc(Cl)cc1Cl)c1cccs1 | 47%
O=C(NCCCCNCCCNC(=O)c1cc(-c2ccccc2)nc2ccccc12)c1cc(-c2ccccc2)nc2ccccc12 | 50%
NC(=NCc1ccccc1)N/N=C\c1ccnc2ccccc12 | 13%
CCCCN(CCCC)CCSc1ccc(Cl)cc1 | 3%
COc1cc(C2C3=C(COC3=O)Oc3cc4c(cc32)OCO4)ccc1O (stereo not drawn) | 5%
C#CCCCc1ccccc1 | 2%
CCc1ccc(NS(=O)(=O)c2ccccc2)c([N+](=O)[O-])c1 | 28%
COc1ccc(C2c3cc4c(cc3OC(C)(O)C2C)OCO4)c(OC)c1 (stereo not drawn) | 6%
COC(=O)c1ccc(CCC2=CC(=O)C(Br)=CC2=O)cc1 | -5%
NNC(=O)CCc1ccc2ccc3ccccc3c2c1 | 19%
Cn1c2ccccc2c(=O)c2cc(NC(=O)CCCCC(=O)Nc3ccc4c(c3)c(=O)c3ccccc3n4C)ccc21 | -3%
CC(CC(C)(C)[N+](C)(C)C)[N+](C)(C)C (stereo not drawn) | -1%
CC1CCN(CCC(=O)c2ccc(Cl)cc2)CC1 | 24%
CCCCCCCCCCCCCCC(C(=O)[O-])[n+]1ccccc1 (stereo not drawn) | -8%

SMILES | growth inhibition
CNC1C(OC2C(OC3C(O)C(O)C(N=C(N)N)C(O)C3N=C(N)N)OC(C)C2(O)CO)OC(CO)C(O)C1O (stereo not drawn) | 45%
O=C(O)c1ccccc1-c1ccccc1C(=O)Nc1ccc2c(c1)Cc1ccccc1-2 | 67%
O=[N+]([O-])c1cccc2nc3ccccc3c(NCCCN3CCOCC3)c12 | 93% (active)
C=CC(C)(O)CCC1C(=C)C(O)CC2C(C)(C)CCCC12C (stereo not drawn) | 31%
CN1c2ccc(Cl)cc2C(=O)NC1c1ccc([N+](=O)[O-])s1 (stereo not drawn) | 93% (active)
[O-][n+]1c2ccc(O)cc2nc2ccc(Br)cc21 | 78% (active)
O=C1c2ccccc2-c2nc3ccccc3nc21 | 46%
CCCCN1C(=O)N(c2ccc(OCC)cc2)C2N(CCCC)C1C(C)(C)C2(C)C (stereo not drawn) | -11%
CO[C@H]1C[C@](C)(O)Cc2cc3c(c(O)c21)C(=O)c1c(O)cc2c(c1C3=O)O[C@@H]1O[C@@]2(C)[C@H](O)[C@@H](N(C)C)[C@@H]1O | -31%
COc1cc2c(cc1[N+](=O)[O-])C(=O)C(Br)(Br)CCC2 | 99% (active)
O=C1OC(CCl)CN1/N=C/c1ccc([N+](=O)[O-])o1 (stereo not drawn) | 2%
CN(C)CCOc1ccc2c(c1)C/C(=C/c1ncc([N+](=O)[O-])n1C)C2=O | 20%
CCCCCCCCCCCCCCCCCCN(C)CC(COP(=O)([O-])OCC[N+](C)(C)C)OC (stereo not drawn) | 98% (active)
CC(C)c1ccccc1NC(=O)/C(Cl)=C(\Cl)C(=O)O | 7%
O=[N+]([O-])C(=C(Sc1ccccc1)Sc1ccccc1)C(Cl)=C(Cl)Cl | 45%
C(=C\c1ccccc1)/COc1ccccc1C(N1CCOCC1)n1nc2ccccc2n1 (stereo not drawn) | 86% (active)
O=C1C(Nc2ccccc2)=C(Oc2ccccc2)C(=O)c2ccccc21 | 55%
CCN(CC)CCN1C(=O)c2cccc3cc(OC)cc(c23)C1=O | 1%
CN(C)Cc1cc(N=Nc2ccc(Cl)cc2)cc(CN(C)C)c1O | 5%
